Assay outcomes: PubChem BioAssay, National Center for Advancing Translational Sciences (NCATS)
Compounds with a hit are over-represented: about 17% of the library has one in this group of screens.
ATXN2 expr inh = reduces ATXN2 reporter expression in HEK-293 cells. HEK-293 ATXN2-luciferase reporter, luminescence, 24 h. 360,000 compounds, 0.72% hits. AID 1745845. Potency, µM (highest dose often 57 µM), without a hit: at the top dose activity change, negative = inhibition, actives largely listed as inhibitors; also: % is scaled to controls: 0 for no effect and ±100 for the full control effect; nearly all actives have a fitted effect of over 55% in size
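qHTS (up to 57 uM final) was run with 24 h compound exposure of reporter cells at 37 °C. Each well was multiplexed: SteadyGlo luminescence measured ATXN2-luciferase expression after a fluorogenic Gly-Phe-AFC viability readout (25 uM final).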
S2 tox = cell viability loss in ATXN counter-screen. Potency, µM (titrated, usually from 56.7 µM), actives largely listed as cytotoxic. S2 cells (HEK-293 line with an ATXN2-luciferase reporter) viability, CellTiter-Fluor protease fluorescence, 24 h. 400,000 compounds, 0.49% hits; also: nearly all actives have a fitted effect of over 40% in size
TDP1 cell CPT = growth inhibition of DT40 Tdp1-/-;hTDP1 cells with camptothecin (screen for TDP1 inhibitors). Potency, µM (highest dose often 46.2 µM), for the others: top-dose activity change, negative = growth inhibition, most hits filed as inhibitors. 420,000 compounds, 12% hits. chicken DT40 Tdp1-/-;hTDP1 cells + 20 nM CPT, ATP luminescence, 48 h. AID 686979; also: % is scaled to controls: 0 for no effect and ±100 for the full control effect; nearly all actives have a fitted effect of over 55% in size
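Chicken DT40 Tdp1-/- cells stably complemented with human TDP1 were seeded at 400 cells/well in medium containing 20 nM camptothecin, exposed to pin-transferred compounds, and grown at 37 °C for at least 48 hr. Viability was read as ATP luminescence.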
HepG2 tox = kills HepG2 cells in TGF-b inhibitor counter-screen | HepG2 CAGA-GFP viability, ATP luminescence, 18 h | Potency, µM (doses to about 46.1 µM), inactives show at the top dose activity change, negative = cytotoxicity, usual class: cytotoxic | 410,000 compounds, 0.76% hits | AID 588856
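CellTiter-Glo luminescence gave cytotoxicity after 18 hours at 37 degrees C. The cells were HepG2 CAGA-GFP in 1% FBS DMEM, stimulated with 500 pg/mL TGF-beta after compound addition. %Activity was normalised to no-cell wells (complete cell-killing) and DMSO (no toxicity), and curves were fitted and classified.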
TGFb SMAD3 inh = blocks TGF-b signaling; HepG2 CAGA-GFP TGF-b/SMAD3 reporter, GFP fluorescence, 18 h; TGF-beta stimulated, 500 pg/mL final; Potency, µM (titrated, usually from 46.1 µM), without a hit: at the highest dose activity, negative = inhibition, usual class: inhibitors; 410,000 compounds, 1.2% hits; AID 588855; also: % is scaled to controls: 0 for no effect and ±100 for the full control effect; nearly all actives have a fitted effect of over 65% in size
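Using HEPG2 CAGA-GFP reporter cells at 1000 cells/well, we pinned test compounds, stimulated with recombinant TGF-beta (500 pg/mL final) and measured total well GFP after 18 h.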
TDP1 cell noCPT = qHTS for Inhibitors of human tyrosyl-DNA phosphodiesterase 1 (TDP1): qHTS in cells in absence of CPT; DT40 Tdp1-/- hTDP1 cells, no CPT, ATP luminescence, 48 h; 420,000 compounds, 15% hits; Potency, µM (doses to about 46.2 µM), for inactives: at the highest dose activity change, negative = growth inhibition, most hits filed as inhibitors; AID 686978, 2013; also: % is scaled to controls: 0 for no effect and ±100 for the full control effect; nearly all actives have a fitted effect of over 55% in size
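DT40 Tdp1-/-;hTDP1 cells, no CPT (DMSO vehicle only), 400 cells/well; compounds pin-transferred; ≥48 hr, 37 °C; CellTiter-Glo 30 min RT dark, luminescence read.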
Active calls of the source: *; i = inactive; ? = inconclusive; / = not tested or not shown; [ ] = remark or other dose. Calls follow the shape of the dose curve; as a rule, active = well fitted curve in the direction sought with a large enough effect; inconclusive = small, poorly fitted or top-dose-only effect, or another doubt; inactive = no such curve, though single readings can be large; an effect the other way counts as inactive or inconclusive. Potency is read from the fitted curve at half-maximal effect.

SMILES	ATXN2 expr inh	S2 tox	TDP1 cell CPT	HepG2 tox	TGFb SMAD3 inh	TDP1 cell noCPT
O=C1N/C(=C/c2ccc(N3CCCC3)cc2)C(=O)N1c1ccccc1	-7.4%	?	?	-23.1%	120.2%	?
O=C(CN(c1cccc(C(F)(F)F)c1)S(=O)(=O)c1ccccc1)Nc1cccc(Cl)c1	?	?	16.4µM*	-51.7%	?	14.6µM*
CCC(=O)Nc1cc2c3c(c1)CCC(=O)N3CCC2	/	?	22.2%	4.3%	3.3%	-21.7%
COc1ccc(NC(=O)c2ccc(-c3nc(CSc4ccccc4)c(C)o3)cc2)cc1OC	-12.4%	i	?	-83.8%	?	-14.3%
CC(C)C(=O)NCCc1nc2ccccc2n1C	1.7%	i	-2.3%	1.8%	-4.1%	-0.9%
CC(=O)N1CCc2c(sc(NC(=O)c3cccc(N4C(=O)CCC4=O)c3)c2C(N)=O)C1	2.6%	i	-2.2%	6.3%	5.4%	7.3%
COc1cccc(N2CCN(C(=O)Cn3ncc4c(=O)oc5ccccc5c43)CC2)c1	-23.1%	i	16.4µM*	-9.3%	-10.9%	18.4µM*
N/C(=N\N=Cc1ccc2c(c1)OCO2)NN=Cc1ccc2c(c1)OCO2	0.0%	29.9µM*	3.26µM*	-42.1%	?	2.31µM*
O=C(NCc1ccc(F)cc1Cl)c1ccc(CSCc2ccccc2Cl)o1	/	/	?	-32.3%	12.6µM*	?
O=C1COc2ccc(-c3csc(NCCc4ccccc4)n3)cc2N1	-20.5%	i	16.4µM*	-5.7%	-25.3%	3.66µM*
O=C1NC(c2ccccc2Cl)=N/C1=C/c1ccco1	33.0%	i	-12.1%	17.8µM*	?	?
Cc1ccccc1NC(=O)C(=O)NNC(=O)COc1ccc2ccccc2c1	-14.0%	i	?	0.6%	-0.6%	?
COc1ccc(-c2cc(C(=O)Nc3cc(C)on3)c3ccccc3n2)c(OC)c1	4.3%	i	11.6µM*	-14.6%	-41.9%	9.2µM*
Cc1ccc(C(C)C)c2oc(=O)cc(-c3ccc(-c4ccc(C(F)(F)F)cc4)cc3)c12	-0.2%	i	14.6µM*	-42.0%	-8.8%	20.6µM*
Cc1ccc(CN2[C@@H](c3ccccc3)COCCS2(=O)=O)cc1	11.6%	i	?	12.2%	?	?
CC1CC(C)(C)Nc2ccc(N=O)cc21 (stereo not given)	/	?	2.31µM*	-7.2%	?	1.84µM*
CC(C)(C)c1ccccc1OCCOCCN1CCCCCC1	-17.1%	i	?	-12.5%	6.3%	14.6µM*
Cc1cc(OCC(=O)N(C)Cc2ccccc2)ccc1Br	/	i	?	-35.1%	-17.3%	23.1µM*
COc1ccccc1N1CCN(C(=O)C(C)NC(=O)c2cccc([N+](=O)[O-])c2)CC1 (stereo not given)	-11.7%	i	?	-36.7%	-28.4%	?
CCCS(=O)(=O)NCc1c(C)ncc2c1CCN(C(=O)/C=C/c1cccc(Cl)c1)C2	/	i	5.1%[9.04 µM]	/	/	-20.0%
O=CNc1c(Cl)cc2c(c1Cl)Cc1cc([N+](=O)[O-])ccc1-2	-5.6%	i	11.6µM*	-31.8%	3.16µM*	11.6µM*
COc1ccccc1CNC(=O)CCC1N=C2c3ccccc3N=C(SCC(N)=O)N2C1=O (stereo not given)	/	/	29.1µM*	-28.5%	8.0%	3.66µM*
C/C(=N\Nc1ccc([N+](=O)[O-])cc1)c1ccc(-n2nncc2C)cc1	-21.2%	i	?	0.5%	?	20.6µM*
CC(=O)N1CCc2cc(S(=O)(=O)CCC(=O)N3CCN(c4cccc(C)c4C)CC3)ccc21	-2.9%	i	16.4µM*	-3.2%	-4.3%	14.6µM*
O=C1CNC(=S)N1CCCc1ccccc1	7.9%	i	-12.2%	12.4%	14.4%	18.7%
SMILES	ATXN2 expr inh	S2 tox	TDP1 cell CPT	HepG2 tox	TGFb SMAD3 inh	TDP1 cell noCPT
Cc1cc(C(=O)N/N=C/c2ccc(N(C)C)cc2)c2ccccc2n1	?	?	2.91µM*	-1.6%	-10.2%	4.11µM*
CCN(CC)S(=O)(=O)c1ccc(NC(=O)[C@H](CCSC)N2Cc3ccccc3C2=O)cc1	-9.5%	?	?	-34.6%	?	23.1µM*
CCN1CCN(c2ccc(S(=O)(=O)N3CCOCC3)cc2NC(=O)CC(C)C)CC1	6.0%	?	2.8%	-18.0%	2.3%	4.4%
O=C(Nc1ccc2nc(SCCOc3ccccc3)sc2c1)c1cccs1	-10.1%	i	?	-1.4%	1.9%	20.6µM*
CCOC(=O)c1[nH]c2cc3c(cc2c1NC(=O)CN1CCc2ccccc2C1)OCO3	0.0%	i	16.4µM*	-24.6%	0.0%	11.6µM*
CCCCN(CC)CCCNC(=O)C1CCN(c2ncnc3c2sc2cccc(F)c23)CC1	-7.1%	i	18.4µM*	-36.9%	?	29.1µM*
CN(C(=O)CCc1nc(-c2ccccc2F)no1)c1ccc(Cl)cc1	1.6%	i	?	-15.5%	-6.6%	?
CCOC(=O)N1CCc2c(sc3c2c(=O)n(Cc2ccccc2)c(=O)n3Cc2c(F)cccc2Cl)C1	/	/	13µM*	-30.3%	-41.0%	18.4µM*
O=C(C1CC1)N1N=C(c2ccc(Cl)cc2)CC1(O)C(F)(F)F (stereo not given)	-27.1%	i	-18.7%	-34.4%	?	-6.0%
COc1ccccc1CNC(=O)c1cc2c(=O)n(Cc3cccs3)ccc2nc1C	/	/	?	-18.6%	?	?
CCC1CCC(c2nnc(-c3ccc(Br)cc3)o2)CC1 (stereo not given)	44.1%	i	-24.4%	-4.9%	1.6%	?
CCOc1ccc(OCC)c(NC(=O)CCn2c(=O)oc3ccccc32)c1	-8.5%	i	-16.5%	0.6%	6.5%	-25.9%
C/C(=N\NC(=O)c1ccc(O)cc1O)c1cccnc1	13.6%	i	-17.1%	3.1%	18.3%	18.1%
CCOC(=O)C1(Cc2ccccc2C)CCCN(C(=O)c2sccc2C)C1 (stereo not given)	31.1%	i	18.4µM*	-13.0%	-0.6%	?
